Drawing on PubChem BioAssay AID1347428 (National Center for Advancing Translational Sciences (NCATS), 2020), this text covers Potency for 52 compounds.

About 290 (0.32%) of roughly 91,000 compounds were called active. A call without a number means that no potency is given here. Another 7% or so got no clear call; they are omitted. Calls come from the whole dose curve; as a rule, active = well fitted inhibition curve with a large enough effect; inconclusive = small, poorly fitted or top-dose-only effect; inactive = no such curve, though single readings can be large or run the other way. The full list was thinned out, with actives kept by preference.
Potency is the fitted concentration of half-maximal effect.

Sequence of Single-stranded DNA cytosine deaminase (Homo sapiens) (Q9GZX7 whole entry, looked up): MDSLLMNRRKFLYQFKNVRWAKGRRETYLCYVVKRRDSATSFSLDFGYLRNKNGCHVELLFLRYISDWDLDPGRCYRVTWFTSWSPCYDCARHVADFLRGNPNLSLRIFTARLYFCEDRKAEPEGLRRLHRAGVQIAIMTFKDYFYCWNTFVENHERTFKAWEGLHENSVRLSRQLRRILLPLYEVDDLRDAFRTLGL

The test addresses Single-stranded DNA cytosine deaminase (Homo sapiens) (UniProt Q9GZX7). Description: Primary qHTS assay for inhibitors of Activation Induced Cytidine Deaminase (AID): AID signal. Note: nearly all actives have a fitted effect of over 25% in size. The conditions noted are these: AID deamination FRET fluorescence, UDG-coupled, 4 h; series mostly up to 115 µM. An excerpt: Assay Provider (PI) Patricia Gearhart Ph.D.
National Institute on Aging
National Institute of Health (NIH), Bethesda, MD
Assay Provider (PI) Rahul Kohli Ph.D.
Perelman School of Medicine
University of Pennsylvania, Philadelphia, PA
Activation-Induced Deaminase (AID) is a cytosine deaminase which converts cytosine into uracil within stretches of ssDNA. The presence of uracil in DNA initiates a cascade of mutagenic DNA repair to introduce point mutations and DNA double strand breaks. Specific targeting of AID to the immunoglobulin heavy chain loci (Igh) promotes mutagenesis in the antibody variable region for somatic hypermutation (SHM) or switch regions leading to class switch recombination (CSR). However, AID also plays a role in accumulating unnecessary mutations across the genome. Mis-targeting of AID results in the initiation of tumor development and leads to greater drug resistance among cancer cells when continually expressed. To identify an AID inhibitor, a small molecule library will be screened in collaboration with NCATS core facility at NIH. To confirm biological function, inhibitors will be examined in an in vitro murine B-cell activation assay and subsequent secondary validation screens. Top molecules will be further screened to identify inhibitory efficacy against a wild type primary splenocytes assay. Using these approaches, we hope to identify a small molecule with great efficacy and low toxicity for use as a molecular probe to further characterize AID's intricacies, or even as a therapeutic.
A FRET based analysis of cytosine deamination, was developed to identify potential inhibitors of AID catalytic activity. This screen has two signal output, Read 1 evaluates the AID inhibition response. The second readout (Read 2) evaluates UDG response and is uses as a counterscreen to exclude false positive inhibitors. Inhibition in AID and inactivity in the UDG signal is the desired outcome for this assay.
SEQUENCE No. (e.g., 1, 2, 3, etc.); […] (e.g., Cells, Incubation, Reagent, etc.); VALUE; DESCRIPTION
1a; Reagent; 3 uL; [4/3x] 1 uM AID/2.67 U/mL UDG
1b; Reagent; 3 uL; 2 U/mL UDG
1c; Reagent; 3 uL; 1 uM AID
2a; Compound; 46 nL; Follow-up plates (0.64 uM - 10 mM)
2b; Control; 46 nL; ATA ([…] - 10 mM)
3; Time; 10 min; incubation at room temperature
5; Time; 4 hr; incubation at room temperature
6; Reagent; 4 uL; [2x] 250 mM NaOH
7; Time; 15 sec; centrifuge at 1000 rpm
8; Time; 30 min; incubation at room temperature
9a; Detection; fluorescence (Read 1: AID); EnVision (PerkinElmer) plate reader, 540 excitation and 590 emission filters
9b; Detection; fluorescence (Read 2: UDG); EnVision (PerkinElmer) plate reader, 560 excitation and 665 emission filters
NOTES (numbers refer to sequence above)
1a; Reagents were dispensed in a medium-binding black solid-bottom Greiner plates (789176F) using a BioRptr liquid dispenser. Dispense 3 uL of [4/3x] 1 uM AID (provided by Kohli lab) and [4/3x] 2 U/mL UDG (NEB M0280L) into columns 1, 2, 5 to 48.
1b; Dispense 3 uL of [4/3x] 2 U/mL UDG into column 3.
1c; Dispense 3 uL of [4/3x] 1 uM AID into column 4.
2a; Compound (7-points [uM] (0.64; 3.2; 16; 80; 400; 2,000; 10,000; 20,000) double pin-transferred (Dip Factor = 2) using the Kalypsys (Wako USA) pintool equipped with a 1536 pinhead for a final concentration range of 7.32 nM - 114 uM.
2b; 10 mM Aurintricarboxylic Acid (Sigma A1895) (ATA, 8-point, n = 2, 1:2.5 dilution in column 2) double pin-transferred (Dip Factor = 2) using the Kalypsys (Wako USA) pintool equipped with a 1536 pinhead for a [final] range of 186 nM - 114 uM.
3; Room temperature incubation.
4; Dispense 1 uL of substrate mixture from the Kohli lab [4x] […] DJC20 and [4x] 250 nM DJC23 into columns 1 to 48 .
5; Room temperature incubation.
6; Dispense 4 uL of substrate mixture [2x] 250 mM NaOH into columns 1 to 48.
7; Centrifugation step to remove bubbles.
8; Room temperature incubation
9a; Fluorescence signal (column label AID) was read using the EnVision plate reader. […]
For the compound `O=C(c1cc2ccccc2o1)c1ccc(F)cc1F`, the Potency result is “inactive”. On to `Cc1cc(Br)cc(C)c1O`, for which the Potency result is “inactive”. For `O=C(Nc1ccc(Br)cc1)C(c1ccccc1)C1CCCC1` (configuration not stated), the Potency entry is “inactive”. Regarding `COc1ccc(S(=O)(=O)N2CCc3c(c(-c4nnc(SC)n4C)nn3C)C2)cc1`, the Potency entry is “inactive”. As to `CCCCn1c(CNC(=O)C23CC4CC(CC(C4)C2)C3)nnc1SCC(=O)Nc1ccc(C)cc1`, the Potency was 44.7 µM (active). For `CCOc1ccc(NC(=O)Cn2cc(C(=O)c3ccc(C)cc3)c(=O)c3cc4c(cc32)OCCO4)cc1`, the Potency result is “inactive”.

`C=CCn1c(SCC(=O)Nc2ccccc2)nc2c1c(=O)n(C)c(=O)n2C`: the Potency result is “inactive”. In the case of `CCOc1ccccc1C(=O)NCc1ccc2c(c1)CCN2C(=O)c1ccc(F)cc1` it was “inactive”; in that of `CCOc1ccc(C(=O)Nc2ccc3nc4c(c(Nc5ccccc5OC)c3c2)CCCC4)cc1`, “inactive”; in that of `CCCCn1c(N2CCN(CCc3ccccc3)CC2)nc2c1c(=O)[nH]c(=O)n2C`, “inactive”. As for `O=C(/C=C/c1ccc(OCc2ccccc2)cc1)c1cccnc1`, the Potency entry is “inactive”. `CCCCCOC(=O)CSc1nc2c(c(=O)[nH]c(=O)n2C)n1CCC`: the Potency result was “inactive”. Regarding `CCn1nc(C)cc1-c1nn2c(-c3cccc(Cl)c3Cl)nnc2s1`, the Potency entry was “inactive”.

In the case of `COC(=O)COc1cccc(C(=O)Nc2ccc(-c3nc4ccccc4o3)cc2)c1`, the Potency result is “inactive”. As for `O=C(O)c1ccc(-c2ccccc2)cc1C(=O)O`, the Potency result is “inactive”. As to `CCN(CC)C(=S)SC(C(N)=O)c1ccccc1` (configuration not stated), the Potency entry was “inactive”.

As for `Cc1ccc2[nH]c(=S)nc(-c3ccccc3)c2c1`, the Potency result was “inactive”.

Turning to `COc1ccc(CCC(=O)NCc2ccc3c(c2)CCN3C(=O)c2ccc(F)cc2)cc1`, the Potency entry was “inactive”. In the case of `COC(=O)c1ccc(C(=O)OC(C)C(=O)C23CC4CC(CC(C4)C2)C3)cc1` (configuration not stated), the Potency result is “inactive”. Take `Cc1cn[nH]c1C#N`: the Potency entry is “inactive”. `CCCn1c2ccccc2c2cnn(CC(=O)NCCCOC(C)C)c(=O)c21`: the Potency result was “inactive”.

With `COCCn1cnnc1SC(C)C(=O)c1ccc(F)cc1` (configuration not stated), the Potency result was “inactive”. `Cc1c(Cl)cccc1NC(=O)C1CCCN(C(=O)c2cnn(-c3ccccc3)c2-n2cccc2)C1` (configuration not stated): the Potency is 22.4 µM (active). In the case of `N#CCCc1c(O)ccc2ccccc12` it was “inactive”; in that of `Cc1ccc(CN2CCC(CNC(=O)c3cnn(-c4ccc(C)cc4)c3C3CCN(C(=O)OC(C)(C)C)CC3)CC2)cc1`, “inactive”. Take `C=CCn1c(Oc2ccc(F)cc2)nc2c1c(=O)n(C)c(=O)n2C`: the Potency result was “inactive”. On to `COC(=O)c1ccc(NC(=O)c2noc3c2COc2ccc(C)cc2-3)cc1`, for which the Potency result is “inactive”. Turning to `CNc1snc(C)c1C(=O)N(C)CCOc1ccccc1C`, the Potency entry is “inactive”.

As for `O=C(CSc1nc2c(c(=O)n1CCc1ccccc1)SCC2)Nc1cccc2ccccc12`, the Potency entry is “inactive”. Consider `Cc1nn(CCC(=O)Nc2c(Cl)cccc2Cl)c(=O)c(C#N)c1C`, for which the Potency result is “inactive”. As to `O=[N+]([O-])/C=C/c1ccc(-c2ccccc2)o1`, the Potency result is “inactive”.

As for `O=C(CCCOC(=O)c1cc(Cl)ccc1[N+](=O)[O-])c1ccc(Br)cc1`, the Potency entry is “inactive”. In the case of `CCCCc1c(C)nc2c(Cl)cccc2c1Cl`, the Potency result was “inactive”.

In the case of `CCn1ccc(C(=O)Nn2c(C)nc3sc4c(c3c2=O)CCC(C)C4)n1` (configuration not stated), the Potency result is “inactive”.

Regarding `O=C(O)CCCC(=O)N1CCN(c2ccc(Cl)c(Cl)c2)CC1`, the Potency entry was “inactive”. The entry for `Cc1cccc(NC(=O)C(C#N)C(=O)CC(C)(C)C)c1` (configuration not stated) is “inactive”.

In the case of `CN(C)S(=O)(=O)c1ccc(NC(=O)COc2ccc3cc(Br)ccc3c2)cc1`, the Potency entry is “inactive”. For the compound `Cc1ccc(Nc2c3c(nc4ccccc24)CCC3)cc1`, the Potency entry is “inactive”. As to `O=C(OCC(=O)C12CC3CC(CC(C3)C1)C2)c1ccccc1Cl`, the Potency result was “inactive”.

For `CCCn1c2ccccc2c2cnn(CC(=O)N3CCCC(C(=O)OCC)C3)c(=O)c21` (configuration not stated), the Potency result was “inactive”. `Cn1nc(C(F)(F)F)c(Cl)c1C(=O)NC1CCCC1`: the Potency result is “inactive”. The entry for `CCn1c(SCC(=O)c2ccc(Cl)cc2Cl)nnc1-c1cnccn1` is “inactive”. `CN(CCOc1ccc(Br)cc1)C(=O)CSc1nnnn1C`: the Potency entry is “inactive”. On to `Cc1ccccc1C(C)NC(=O)c1cc(-c2ccccc2)n[nH]1` (configuration not stated), for which the Potency entry is “inactive”. For the compound `O=C(C1CCC(Cn2c(=O)c3sccc3n(Cc3ccccc3F)c2=O)CC1)N1CCCCC1` (configuration not stated), the Potency was 25.1 µM (active). Turning to `Cc1nn(CC(=O)N(CC2CCOC2)C2CC2)c(=O)c2ccccc12` (configuration not stated), the Potency result was “inactive”. For `CCOC(=O)C1=C(CN(CCOC)Cc2ccco2)NC(=O)NC1c1cccc(OC)c1OC` (configuration not stated), the Potency entry was “inactive”. On to `Cc1cccc(C(=O)OC2CCCN(C)C2)c1` (configuration not stated), for which the Potency result is “inactive”. With `O=[N+]([O-])c1ccc2nc(Cl)ccc2c1`, the Potency result was “inactive”. With `CC(C)CNC(=O)NC1=C(C#N)C(C)(C)Cc2ccccc21`, the Potency result was “inactive”. For the compound `Cc1ccccc1NC(=O)c1cc2c(=O)n3cccc(C)c3nc2n1Cc1ccccc1`, the Potency result is “inactive”. On to `O=C(Cc1ccc(Cl)c(Cl)c1)NCC1CN(Cc2ccccc2)CCO1` (configuration not stated), for which the Potency entry is “inactive”.
